Measurements from PubChem BioAssay AID1233 (SRMLSC, 2008).
Results with a measured potency or affinity are listed apart. Activity calls are given as the source filed them.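 The calls were made as follows: active = a dose-response curve fit returns a half-maximal inhibitory concentration, extrapolated values included; inactive = the fit returns no such concentration.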

Biological target: HMG-CoA reductase [Enterococcus faecalis] (UniProt Q9FD70)
Experiment: inhibitors of E. faecalis class II HMGR, confirmation, biochemical, Enterococcus faecalis (AID 1233);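 also: 0% = full reaction carrier wells and 100% = background wells lacking mevalonate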
Conditions: purified E. faecalis HMGR, NADPH absorbance 340 nm kinetics; series mostly up to 100 µM; inhibition: at the top concentration

inhibition, inactive:
C=CCOc1ccc(Br)cc1CNC(C)(C)C -2.42%, CN(C)CCNC(=O)c1ccc(COc2ccc(Cl)cc2Cl)cc1 -1.14%, Cc1nc(SCC(=O)N2CC(=O)Nc3ccccc32)c2c(C)c(C)sc2n1 -5.79%, CN(C)CCCN(Cc1ccccc1)C(=S)Nc1ccc(SC(F)F)cc1 -2.21%, COc1cc(Cn2c(=O)oc3ccc(C)cc32)ccc1OC(C)C -4.35%, C/C(=N/NC(=O)c1cc(O)c(O)c(O)c1)c1ccc([N+](=O)[O-])cc1 7.14%, Cc1cccc(C(=O)N2CCC(=O)N(C(COCc3ccccc3)Cc3ccccc3)CC2)c1 (stereo not drawn) -2.57%, CCCSc1nnc2n(N)c(=O)c3ccccc3n12 -3.93%, CC(=O)Nc1ccc2c(c1)OCCO2 -4.59%, COc1ccc(N2CC(C)(C)C2=O)cc1 -3.03%, Cc1nc2c([nH]1)C1(CCN(Cc3ccccc3)CC1)C(C#N)=C(N)O2 10.2%, O=C1NCCCC1C(=O)Nc1ccccc1C(F)(F)F (stereo not drawn) -6.64%, COc1ccc(C[C@H]2COC(=O)[C@@H]2Cc2ccc(OC3OC(CO)C(O)C(O)C3O)c(OC)c2)cc1OC (stereo partly drawn) -5.86%, CCCCCCNC(=O)C(=O)NCCc1ccc(Cl)cc1 -5.67%, CC(C)CNC(=O)CSc1ccc(Cl)cc1 -5.13%, Cn1c(CSc2nc3ccccc3s2)nc2ccccc21 -3.96%, COc1ccc(/C=C/C(=O)NC(=S)NNC(=O)c2cccnc2)cc1OC -3.52%, COc1cccc(C2NC(=O)NC(O)(C(F)(F)F)C2C(=O)c2cccnc2)c1OC (stereo not drawn) -8.84%, COc1ccc(NC(=O)N(Cc2cc3ccc(OC)cc3[nH]c2=O)CC2CCCO2)cc1 (stereo not drawn) -3.89%, Cn1c(OCc2cccnc2)nc2c1c(=O)n(Cc1ccc(Br)cc1)c(=O)n2C -5.55%, C=CCn1cnc2c(nnn2-c2ccc(Cl)cc2)c1=O -3.27%, CCCCOC(=O)NCN1C(=O)C2C3C=CC(C3)C2C1=O (stereo not drawn) 0.54%, CN(C(=O)c1cc2ccccc2oc1=O)C1(C)CCS(=O)(=O)C1 (stereo not drawn) -3.33%, CC(C)OCCCNC(=O)Nc1cccc2ccccc12 -0.1%, O=C(NC(NC(=S)Nc1ccccc1C(=O)O)C(Cl)(Cl)Cl)c1ccccc1 (stereo not drawn) -7.8%, COc1ccccc1C(=O)NNC(=O)c1ccc(NC(=O)c2ccccc2)cc1 -6.29%, COc1ccc(N=C2C(=O)Nc3ccccc32)cc1 -0.06%, COc1ccc(C(=O)C(C)OC(=O)c2cccc(S(=O)(=O)Nc3cc(Cl)c(OC)cc3OC)c2)cc1 (stereo not drawn) -1.47%, CC(C)c1ccc(NC(=O)COC(=O)/C=C/c2cccc(Br)c2)cc1 -6.09%, CC(=O)Nc1cccc(NC(=O)CSc2ccc(-c3cccnc3)nn2)c1 -0.43%, COc1ccccc1/C=C/C(=O)OCC(=O)Nc1c(F)cccc1F -14.5%, O=C(Nc1ccccc1)Nc1ccc2ocnc2c1 -4.39%, CC(=O)Nc1ccc(Cc2nc3ccccc3[nH]2)cc1 -3.93%, CCN1C(=O)/C(=C/c2cn(C)nc2C)SC1=S -13.8%, CC(C)(C)c1ccc(C(=O)Nc2ccc(NC(=O)c3ccco3)cc2)cc1 -4.08%, CCCCCC(=O)Nc1ccc(Cc2ccncc2)cc1 0.09%, O=C(Nc1ccc(Oc2ccccc2)cc1)c1ccc(Cn2c(=O)[nH]c3ccsc3c2=O)cc1 -8.26%, COCCN(C(=O)CNC(=O)c1cccs1)C(C(=O)NC1CCCCC1)c1ccco1 (stereo not drawn) -0.13%
